A selection: hits, their analogues and other compounds. The true share with any hit is near 6.9%.
HP1b binding inh: inhibitors of HP1-beta chromodomain binding to methylated histone tails. P83916. AlphaScreen HP1-beta / biotin-H3K9me3 peptide binding. Potency, µM (highest dose often 114 µM), for inactives: at the highest dose activity change, negative = inhibition, hits mostly inhibitors. hit rate 0.56% among 390,000. AID 540317; further: nearly all actives have a fitted effect of over 70% in size
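Compound inhibition of the preformed complex between 50 nM HP1-beta and 50 nM biotinylated H3K9me3 peptide was read by AlphaScreen. Buffer was PBS pH 7.4 with 0.01% Tween-20. Incubations ran 30 min at room temperature, with 10 ug/mL donor/acceptor beads.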
VDR inhibitor: vitamin D3 receptor (human) inhibition | P11473 | VDR-SRC2-3 peptide fluorescence polarization, 2 h | Potency, µM, inactives show max response, negative = inhibition, hits mostly inhibitors | hit rate 0.93% among 400,000 | AID 504847; further: on the % scale 0 is the no-effect control and ±100 the full control effect
Target sequence (P11473 whole entry, looked up): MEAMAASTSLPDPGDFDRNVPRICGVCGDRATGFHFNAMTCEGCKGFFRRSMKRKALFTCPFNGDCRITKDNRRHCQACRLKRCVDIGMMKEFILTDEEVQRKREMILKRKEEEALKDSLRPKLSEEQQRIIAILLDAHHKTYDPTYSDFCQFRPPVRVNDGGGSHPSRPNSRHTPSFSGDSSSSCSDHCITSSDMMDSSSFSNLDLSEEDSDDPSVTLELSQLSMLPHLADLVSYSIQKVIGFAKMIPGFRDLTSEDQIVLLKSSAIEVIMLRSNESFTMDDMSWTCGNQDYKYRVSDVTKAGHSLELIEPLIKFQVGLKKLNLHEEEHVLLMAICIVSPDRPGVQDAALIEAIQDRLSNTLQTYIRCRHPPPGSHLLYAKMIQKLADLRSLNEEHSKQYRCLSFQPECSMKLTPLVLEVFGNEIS
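Measured by FP: displacement of SRC2-3 coactivator peptide from VDR by library compounds, following a two-hour ambient incubation.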
BAZ2B inh: inhibitors of human BAZ2B bromodomain; Q9UIF8; AlphaScreen BAZ2B-H3K14Ac peptide displacement; Potency, µM (highest dose often 114 µM), for the others: at the highest dose activity change, negative = inhibition, hits mostly inhibitors; hit rate 4.4% among 360,000; AID 504333; further: on the % scale 0 is the no-effect control and ±100 the full control effect; nearly all actives have a fitted effect of over 60% in size
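Compounds, titrated to a top concentration of 110 uM, were incubated 30 min at room temperature with preformed BAZ2B/acetyl-K14 H3 peptide complex (50 nM each). Proximity signal was measured by AlphaScreen after 20 min with beads.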
JMJD2A Tudor: JMJD2A Tudor domain (human) inhibition; AlphaScreen JMJD2A-Tudor / H3K4me3 peptide binding; Potency, µM (series often up to 114 µM), without a hit: top-dose activity change, negative = inhibition, most hits filed as inhibitors; AID 504339; hit rate 4.4% among 390,000; further: on the % scale 0 is the no-effect control and ±100 the full control effect; nearly all actives have a fitted effect of over 50% in size
PLK1 PBD block: PLK1 (human) polo-box domain binding inhibition. AID 720504. hit rate 2.8% among 360,000. Potency, µM, inactives show max response, negative = inhibition, actives largely listed as inhibitors. P53350. Plk1 PBD binding of FITC phosphopeptide, fluorescence polarization; further: series mostly up to about 57 µM; on the % scale 0 is the no-effect control and ±100 the full control effect; nearly all actives have a fitted effect of over 65% in size
L3MBTL1 block: blocks human L3MBTL1 | Q9Y468 | AlphaScreen L3MBTL1–H3K9me1 peptide binding | Potency, µM (doses to about 57.1 µM), for the others: at the top dose activity, negative = inhibition, most hits filed as inhibitors | hit rate 0.66% among 230,000 | AID 485360; further: on the % scale 0 is the no-effect control and ±100 the full control effect; nearly all actives have a fitted effect of over 60% in size
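Read-out is AlphaScreen signal from streptavidin donor and nickel chelate acceptor beads (10 ug/mL final each) bridging L3MBTL1 (50 nM) and biotinylated K9-monomethylated H3(1-15) peptide (75 nM), after 30 min compound exposure at room temperature.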
An asterisk follows results filed as active; ? = inconclusive; . = not tested or not shown; [ ] = dose if it differs, or a comment. The call rests on the fitted dose curve; in most records, active means well fitted curve in the direction sought with a large enough effect; inconclusive means small, poorly fitted or top-dose-only effect, or another doubt; inactive means no such curve, though single readings can be large; an effect the other way counts as inactive or inconclusive. Potency means the concentration at half of the fitted maximal effect.

SMILES	HP1b binding inh	VDR inhibitor	BAZ2B inh	JMJD2A Tudor	PLK1 PBD block	L3MBTL1 block
c1ccc(Nc2scc(-c3ccccc3)[n+]2Cc2ccco2)cc1	?	-19%	.	?	-3%	?
O=C(c1ccc(Cl)c(S(=O)(=O)N2CCCC2)c1)N1CCN(c2ccccc2)CC1	?	32µM*	-21%	13µM*	13µM*	-3%
O=C(CCN1CCOCC1)N/N=C/c1cc(Br)cc(Br)c1O	28%	18%	56µM*	?	-11%	-15%
Cc1ccc(Cl)cc1N1CCN(C(=O)C2CCN(S(=O)(=O)c3c(C)nn(C)c3C)CC2)CC1	12%	-6%	?	-23%	-2%	-3%
COc1ccc(-c2nsc(SCC(=O)Nc3cc(C)on3)n2)cc1	?	?	4%	?	9.5µM*	-12%
CCOc1ccc(NC2c3ccccc3C(=O)N2Cc2ccco2)cc1 (stereo unspecified)	?	-15%	50µM*	45µM*	2%	-41%
O=C1CC(C(=O)O)S/C(=N\NC(=O)c2ccccc2)N1 (stereo unspecified)	11%	7%	50µM*	1.4µM*	-2%	12%
c1n[nH]c(NC2=NCCC2)n1	74%	-2%	14µM*	45µM*	-13%	?
O=c1c(-c2ccc(Br)cc2)[n+]([O-])c2ccccc2n1OCc1ccccn1	1%	-17%	0%	-20%[11.4 µM]	24µM*	4%
CCNCC(=O)Nc1ccc(N2CCOCC2)cc1	19%	8%	?	-16%	-6%	11%
Cc1ccc(OCC(=O)c2c(O)c3ccccc3oc2=O)cc1C	16%	4%	?	40µM*	-18%	-1%
CCCNC(=O)CCc1c(C)nc2nc(CNC(=O)c3ccccc3)nn2c1C	7%	0%	-1%	-12%	.	.
N#CN1CCC(NC(=O)c2cccc(C(F)(F)F)c2)CC1	.	.	.	-8%	.	.
Cc1ccc(S(=O)(=O)N2CCOCC2)cc1C(=O)Nc1nc(-c2ccccn2)cs1	?	?	.	40µM*	17µM*	?
CCOc1ccc(-c2nnc(-c3ccncc3)o2)cc1	?	71µM*	-36%	50µM*	27µM*	2%
Cc1ccc(NS(=O)(=O)c2ccc3c(c2)C(Cl)(Cl)C(=O)N3)cc1C	.	.	.	-31%	.	.
CNc1ccc(C=C2C=Cc3ccccc32)cc1	40µM*	6%	.	28µM*	-2%	.
COc1ccc(NC(=O)N2CCc3c([nH]c4ccc(OC)cc34)C2c2ccc(OC)cc2)cc1 (stereo unspecified)	1%	12%	?	?	.	.
O=C(Cn1ncc2c3ccccc3n(Cc3ccccc3)c2c1=O)NCCCN1CCCCC1	17%	27%	-12%	-13%	.	.
CCOc1ccccc1C(=O)N/N=C/c1cccc2cccnc12	18%	-9%	45µM*	?	-7%	-5%
COC(C(=O)NNC(=O)CCc1ccccc1)c1ccccc1 (stereo unspecified)	48%	22%	-11%	-2%	5%	14%
O=C(Nc1ccc2oc(-c3ccccc3)nc2c1)c1ccc2c(c1)OCCO2	28%	-15%	-9%	4%	0%	3%
O=C(NS(=O)(=O)Nc1ccccc1)C1=C(N2CCCC2)COC1=O	28%	-16%	.	100µM*	-14%	-6%
FC(F)(F)c1ccccc1CN1CCC(Cc2ccccc2)CC1	?	-1%	1%	13µM*	-2%	22%
Cc1ccc(C)c(N2CCN(C(=O)c3cn(CC(C)C)c(=O)c4c3c3ccccc3n4C)CC2)c1	-1%	0%	-14%	-34%	.	.
CC[n+]1c(/C=C2\Sc3ccccc3N2C)ccc2cccc(C)c21	?	-13%	45µM*	-23%[57.1 µM]	2%	-8%
O=C(Nc1ccc(Cl)cc1C(F)(F)F)c1cc(S(=O)(=O)N2CCOCC2)ccc1F	21%	16%	1%	0%	.	.

Screens deposited in PubChem by National Center for Advancing Translational Sciences (NCATS).
